These results are taken from PubChem BioAssay (NCATS).

The nature of assay [1]: qHTS of pediatric cancer cell lines to identify multiple opportunities for drug repurposing: Primary screen for SK-N-MC cells (AID 1347093). Note: potency is the fitted concentration of half-maximal effect. Summed up: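 Metabolically active cells were quantified by ATP-dependent luminescence (CellTiter-Glo, 15 min at room temperature) following 48 h treatment. Cells had been plated at 500-1,000 per well and settled for 5 h beforehand.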
For orientation: qHTS replaces the single test concentration by a dilution series.

Assay [2] in a line: qHTS of pediatric cancer cell lines to identify multiple opportunities for drug repurposing: Primary screen for BT-37 cells (AID 1347094). Note: potency is the fitted concentration of half-maximal effect. Summed up:
(§1)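 Plated cells (500-1,000 per well, growth media) were allowed to settle for 5 hours, treated with compound dilutions for 48 hours, then lysed with CellTiter-Glo for 15 min at room temperature before luminescence reading.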

A short description of assay [3]: qHTS of pediatric cancer cell lines to identify multiple opportunities for drug repurposing: Primary screen for U-2 OS cells (AID 1347096). Note: nearly all actives have a fitted effect of over 50% in size. Summed up:
(§2)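 Viability after 48 h compound treatment at 37C, 500-1,000 cells/well, read as ATP luminescence with CellTiter-Glo. Primary screens used 11-point (MIPE, 0.78 nM-46 µM) or 8-point (NPC, 0.59 nM-46 µM) final concentrations; follow-up screens used 11-point dilutions.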

Assay [4] is described as follows: qHTS of pediatric cancer cell lines to identify multiple opportunities for drug repurposing: Primary screen for SK-N-SH cells (AID 1347098). Note: nearly all actives have a fitted effect of over 65% in size. Note: potency is the fitted concentration of half-maximal effect. Summed up:
(§3)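 Cells (500-1,000/well) rested 5 h, then received compounds for 48 h; metabolically active cells were measured by CellTiter-Glo luminescence. Final concentrations spanned up to 46 µM (MIPE, 11-point) or 0.59 nM-46 µM (NPC, 8-point) in primary screens, 11-point in follow-ups.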

A short description of assay [5]: qHTS of pediatric cancer cell lines to identify multiple opportunities for drug repurposing: Primary screen for NB1643 cells (AID 1347099). Note: nearly all actives have a fitted effect of over 50% in size. Note: potency is the fitted concentration of half-maximal effect. Summed up:
as §1

Assay [6] can be described thus: qHTS of pediatric cancer cell lines to identify multiple opportunities for drug repurposing: Primary screen for LAN-5 cells (AID 1347100). Summed up: as §2
Assay [7] in a line: qHTS of pediatric cancer cell lines to identify multiple opportunities for drug repurposing: Primary screen for BT-12 cells (AID 1347101). Note: nearly all actives have a fitted effect of over 25% in size. Note: potency is the fitted concentration of half-maximal effect. Summed up: as §3
Assay [8] in a line: qHTS of pediatric cancer cell lines to identify multiple opportunities for drug repurposing: Primary screen for Rh18 cells (AID 1347102). Note: nearly all actives have a fitted effect of over 65% in size. Summed up:
as §2

A short description of assay [9]: qHTS of pediatric cancer cell lines to identify multiple opportunities for drug repurposing: Primary screen for OHS-50 cells (AID 1347103). Note: nearly all actives have a fitted effect of over 40% in size. Note: potency is the fitted concentration of half-maximal effect. Summed up: as §3
The nature of assay [10]: qHTS of pediatric cancer cell lines to identify multiple opportunities for drug repurposing: Primary screen for RD cells (AID 1347104). Note: nearly all actives have a fitted effect of over 55% in size. Note: potency is the fitted concentration of half-maximal effect. Summed up:
as §1

Assay [11] in a line: qHTS of pediatric cancer cell lines to identify multiple opportunities for drug repurposing: Primary screen for MG 63 (6-TG R) cells (AID 1347105). Note: nearly all actives have a fitted effect of over 50% in size. Summed up: as §1
Assay [12] is described as follows: qHTS of pediatric cancer cell lines to identify multiple opportunities for drug repurposing: Primary screen for control Hh wild type fibroblast cells (AID 1347106).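 Note: series mostly up to about 46 µM; a drop in luminescence marks cytotoxicity and a rise apparent proliferation; nearly all actives have a fitted effect of over 55% in size.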 Summed up: as §2
The nature of assay [13]: qHTS of pediatric cancer cell lines to identify multiple opportunities for drug repurposing: Primary screen for Rh30 cells (AID 1347107). Note: series mostly up to about 46 µM; nearly all actives have a fitted effect of over 75% in size. Summed up:
as §2

A short description of assay [14]: qHTS of pediatric cancer cell lines to identify multiple opportunities for drug repurposing: Primary screen for Rh41 cells (AID 1347108).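 Note: series mostly up to about 46 µM; luminescence drop marks cytotoxic hits; nearly all actives have a fitted effect of over 70% in size.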 Summed up:
as §1

Assay [15] in a line: qHTS of pediatric cancer cell lines to identify multiple opportunities for drug repurposing: Confirmatory screen for NB1643 cells (AID 1347109). Note: nearly all actives have a fitted effect of over 45% in size. Summed up: as §2
A short description of assay [16]: qHTS of pediatric cancer cell lines to identify multiple opportunities for drug repurposing: Confirmatory screen for A673 cells (AID 1347110). Note: potency is the fitted concentration of half-maximal effect; nearly all actives have a fitted effect of over 65% in size. Summed up: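 Cells plated at 500-1,000/well were treated five hours later with multi-point dilutions up to 46 µM final. After two days, CellTiter-Glo was added and luminescence read.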
The nature of assay [17]: qHTS of pediatric cancer cell lines to identify multiple opportunities for drug repurposing: Confirmatory screen for SK-N-MC cells (AID 1347111).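 Note: potency is the fitted concentration of half-maximal effect; cells exposed to compound for 48 h before the readout; nearly all actives have a fitted effect of over 70% in size.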 To be noted: SK-N-MC cell viability. Summed up: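 SK-N-MC cells at 500-1,000 cells/well in growth media were pre-incubated 5 h, then exposed to compounds at 11-point dilutions for 48 h at 37 degrees C, 5% CO2. Viability was read as CellTiter-Glo luminescence.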

A short description of assay [18]: qHTS of pediatric cancer cell lines to identify multiple opportunities for drug repurposing: Confirmatory screen for BT-12 cells (AID 1347112). Note: nearly all actives have a fitted effect of over 55% in size. Summed up:
as §2

Assay [19] is described as follows: qHTS of pediatric cancer cell lines to identify multiple opportunities for drug repurposing: Primary screen for Saos-2 cells (AID 1347097). Note: nearly all actives have a fitted effect of over 40% in size. Note: potency is the fitted concentration of half-maximal effect. Summed up:
as §1

Assay [20] is described as follows: qHTS of pediatric cancer cell lines to identify multiple opportunities for drug repurposing: Primary screen for NB-EBc1 cells (AID 1347095). Summed up:
as §1

Results filed as inconclusive are left out. Calls of active or inactive are those of the source. Calls come from the whole dose curve; as a rule, active = well fitted curve in the direction sought with a large enough effect; inconclusive = small, poorly fitted or top-dose-only effect, or another doubt; inactive = no such curve, though single readings can be large; an effect the other way counts as inactive or inconclusive.

As for `CNC1(C)C2CCC(C2)C1(C)C` (stereo not drawn), the Potency entry in assay [1], in assay [2], in assay [3], in assay [4], in assay [5] and in assay [6] was “inactive” in each case. Besides, the Potency entry in assay [7], in assay [8], in assay [9], in assay [10], in assay [11] and in [13] was “inactive” throughout. In assay [14], the Potency result was “inactive”. Also, the call in assay [12] was inactive.
As to `C[C@]12CC[C@@H]3c4ccc(O)cc4C[C@@H](CCCCCCCCCS(=O)CCCC(F)(F)C(F)(F)F)[C@H]3[C@@H]1CC[C@@H]2O` (stereo partly drawn), the Potency in [1] was 9.44 µM (active); in [16], 11.7 µM (active); in assay [17] it was 2.61 µM (active). Also, the Potency result in assay [2], in assay [3], in [5], in assay [6], in [7] and in [8] was “inactive” throughout. Further, the Potency result in [10], in [11], in [13], in assay [14], in assay [15] and in assay [18] was “inactive” throughout. In assay [12], the compound was classed as inactive.
Take `O=C(O)CN(CCN(CC(=O)O)CC(=O)O)CCN(CC(=O)O)CC(=O)O`: the Potency result in assay [1], in [3], in assay [19], in [4], in [5] and in assay [7] was “inactive” each time. The Potency result in assay [8], in assay [9], in [10], in assay [11], in assay [13] and in assay [14] was “inactive” throughout. Besides, the compound was called inactive in [12].
Consider `CN(C)C/C=C(/c1ccc(Br)cc1)c1cccnc1`, for which the Potency result in assay [1], in assay [2], in [3], in assay [19], in [4] and in assay [5] was “inactive” in each case. The Potency result in assay [6], in [7], in [8], in assay [10], in assay [11] and in assay [13] was “inactive” in each case. In [14], the Potency result was “inactive”. The outcome in assay [12] was inactive.
Consider `O=C1NCN(c2ccccc2)C12CCN(CCCC(c1ccc(F)cc1)c1ccc(F)cc1)CC2`, for which the Potency in assay [1] was 16.8 µM (active); in assay [19], 13.3 µM (active); in [4], 13.7 µM (active); in assay [7], 13.8 µM (active); in assay [9], 15.5 µM (active); in assay [10] it was 26.6 µM (active). For the same compound, in assay [5], the Potency entry was “inactive”.
For the compound `CN1CCN(C2=Nc3ccccc3Oc3ccc(Cl)cc32)CC1`, the Potency result in assay [1], in [4], in assay [5], in assay [6], in assay [8] and in assay [10] was “inactive” throughout. Also, the Potency entry in [11], in [13] and in [14] was “inactive” each time. Also, in assay [12], the call was inactive.
Turning to `COCCc1ccc(OCC(O)CNC(C)C)cc1` (stereo not drawn), the Potency entry in assay [1], in assay [2], in assay [3], in assay [19], in [4] and in [5] was “inactive” in each case. For the same compound, the Potency entry in assay [6], in [7], in assay [8], in assay [10], in assay [11] and in assay [13] was “inactive” in each case. Also, the result in assay [12] was inactive.
For `COc1cc(C(=O)OCCCN2CCCN(CCCOC(=O)c3cc(OC)c(OC)c(OC)c3)CC2)cc(OC)c1OC`, the Potency entry in [1], in [20], in [3], in [19], in [4] and in [5] was “inactive” in each case. Further, the Potency entry in assay [8], in [11] and in assay [14] was “inactive” throughout. The compound was classed as inactive in [12].
For the compound `CCN(CC)CCOCCOC(=O)C1(c2ccccc2)CCCC1`, the Potency result in assay [1], in assay [3], in assay [19], in assay [4], in [5] and in assay [6] was “inactive” each time. Besides, the Potency entry in [7], in assay [8], in assay [11], in assay [13] and in assay [14] was “inactive” in each case.
On to `Cc1ccc(S(=O)(=O)NC(=O)NN2CCCCCC2)cc1`, for which the Potency entry in [2], in [20], in assay [3], in assay [19], in assay [4] and in assay [5] was “inactive” each time. Further, the Potency entry in assay [6], in [7], in assay [8], in assay [9], in [10] and in assay [11] was “inactive” in each case. Further, the Potency entry in assay [14] is “inactive”.
As to `CN(C)CCCN1c2ccccc2Sc2ccccc21`, the Potency result in [1], in assay [3], in assay [5], in assay [6], in assay [11] and in [13] was “inactive” throughout. For the same compound, in assay [14], the Potency result is “inactive”. The Potency in [9] is 17.4 µM (active).
With `C=CCc1ccccc1OCC(O)CNC(C)C` (stereo not drawn), the Potency entry in [1], in [2], in [3], in [19], in assay [4] and in assay [5] was “inactive” in each case. Besides, the Potency entry in [6], in [7], in assay [8], in assay [10] and in assay [14] was “inactive” in each case. Moreover, the compound was called inactive in assay [12].
For the compound `CC(C)COCC(CN(Cc1ccccc1)c1ccccc1)N1CCCC1` (stereo not drawn), the Potency was 16.8 µM (active) in [1]; 27.6 µM (active) in assay [2]; 26.6 µM (active) in [19]; 27.3 µM (active) in assay [4]; 29.9 µM (active) in [5]; 26.6 µM (active) in [10]. The outcome in assay [12] was inactive.
